This is one part of the list. Records with an inconclusive call do not appear. Activity calls are given as the source filed them. Calls follow the shape of the dose curve; as a rule, active = well fitted inhibition curve with a large enough effect; inconclusive = small, poorly fitted or top-dose-only effect; inactive = no such curve, though single readings can be large or run the other way.
Test: qHTS screen for small molecules that inhibit ELG1-dependent DNA repair: Hit Confirmation in Cell-Based Luciferin Assay (AID 624247)
Settings: cell-free firefly luciferase luminescence counter-screen, ViewLux; series mostly up to 46.1 µM; activity change, negative = inhibition: at the top concentration
Description: Cancer cells divide rapidly compared to normal cells in the body. During cell division, cancer cells need to duplicate their genome by DNA replication. The failure of genome duplication leads to cancer cells' death. Therefore, inhibitors of DNA replication could specifically kill cancer cells. Based on this concept, many chemotherapeutic agents were developed and have been used to treat cancer patients. However, there are a limited number of agents available in the clinical setting, and some of those that do exist have low efficacy and severe side effects. Therefore, if we can find the compounds that effectively block DNA replication either by directly damaging DNA or by inhibiting other cellular mechanisms, the options for cancer treatment will be broadened. With this in mind, we developed a quantitative high-throughput ELG1-luciferase reporter gene assay. Small molecules that specifically block ELG1 function in response to DNA damage can be identified by monitoring the suppression of luciferase activity. Since ELG1 defines a pathway for repairing DNA damage, agents blocking ELG1 function can be used to sensitize cancer cells to chemotherapeutic agents whose mechanism of action involves the induction of DNA damage. NIH Molecular Libraries Probe Production Network [MLPCN] NIH Chemical Genomics Center [NCGC] MLPCN Grant: R03 MH092164 Assay Provider: Kyungjae Myung, NHGRI, NIH
3 µL of substrate reagent will be pipetted into each well in 1536-well white, solid-bottom plates using a FRD dispenser, followed by addition of 23 nL of DMSO or compounds by pintool. After compound addition, 1 µL of luciferase will be added into the wells. The plates will be read in a ViewLux CCD-based plate reader.
% is scaled to controls: 0 for no effect and ±100 for the full control effect.

| SMILES | activity change, negative = inhibition |
| --- | --- |
| Cc1ccc(Nc2nc(N3CCOCC3)nc(N3CCOCC3)n2)cc1Cl | -0.931% (inactive) |
| O=C(Nn1c(SCc2ccc([N+](=O)[O-])cc2)nc2ccccc2c1=O)c1ccc(F)cc1 | 70.9% (inactive) |
| COc1ccc(CSc2nc(N3CCOCC3)c3c(c2C#N)CC(C)(C)OC3)cc1 | 3.91% (inactive) |
| COc1ccc(NC(C)=O)cc1NC(=O)CN1CCN(C2c3ccccc3-c3ccccc32)CC1 | -9.74% (inactive) |
| CCOC(=O)c1cccc(NC(=O)C2CCN(c3ncnc4c3nc3n4CCCCC3)CC2)c1 | 2.1% (inactive) |
| Cc1ccccc1NC(=O)CSc1nc2ccc(Nc3nc(N4CCOCC4)nc(N4CCOCC4)n3)cc2s1 | -6.03% (inactive) |
| CC(=O)N1CCc2cc(Br)cc(S(=O)(=O)CCC(=O)Nc3c(C)n(C)n(-c4ccccc4)c3=O)c21 | 27.9% (inactive) |
| Cc1ccc(OCC(=O)Nc2ccc(-c3nc4ncccc4o3)cc2)cc1 | 139% (inactive) |
| COc1ccc(NC(=O)c2sc3nc(C)nc(N4CCN(c5ccccn5)CC4)c3c2C)c(OC)c1 | -9.42% (inactive) |
| O=C(C1CCCN(S(=O)(=O)c2ccccc2)C1)N1CCN(c2ccc(F)cc2)CC1 (stereo unspecified) | -9.45% (inactive) |
| CS(=O)c1ccc(/C=C2\C=Cc3ccccc32)cc1 (stereo unspecified) | 44.3% (inactive) |

— PubChem BioAssay (NCATS)
